# Assay results taken from PubChem BioAssay (NCI).
# Compounds without any hit were thinned out: in the full panel of roughly 83,000, 20% have a hit.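 Plates (96-well) were seeded with cells, treated with compound at one concentration, and incubated for 48 hours before percent growth was determined.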 Unmarked numbers belong to inactive results. Calls of active or inactive are those of the source. The calls were made as follows: active = growth percent below 10; inactive = the rest.
# System: HL-60(TB) leukemia
# Test: NCI-60 one-dose screen, 48 h (100 = growth as untreated, 0 = no growth, -100 = all killed)
# Conditions: 10 µM unless noted
row,SMILES,growth
1,COc1ccc2c(c1)O/C(=C/c1ccc(OCC(=O)Nc3ccc(S(N)(=O)=O)cc3)cc1)C2=O,89.5%
2,c1ccc(-c2n[nH]c(-c3ccccn3)n2)nc1,105%
3,CC1(O)OC(COc2ccc(Cl)cc2)COC1O (stereo not given),105%
4,O=C(C[n+]1ccn(CC(OCc2ccc(Cl)cc2Cl)c2ccc(Cl)cc2Cl)c1)c1ccc(F)cc1 (stereo not given),-51.8% (active)
5,O=C(/C=C/c1ccc([N+](=O)[O-])o1)NNC(=O)c1cc2ccccc2cc1O,1.21% (active)
6,COc1ccc2c(c1)C(C)Cc1c(Cl)ncnc1N2C (stereo not given),-0.632% (active)
7,C=C1C(=O)O[C@H]2[C@H]1CC/C(COC(=O)C(=O)c1c[nH]c3ccccc13)=C\CC[C@@]1(C)O[C@@H]21,-46.5% (active)
8,COc1ccc(/C=C2\CCCC3=C2NC(N)=NC3c2ccc(OC)cc2)cc1 (stereo not given),67.8%
9,CCC(C)C1NC(=O)C(NC(=O)c2c3nc4c(C(=O)NC5C(=O)NC(C(C)CC)C(=O)N6CCCC6C(=O)N(C)CC(=O)N(C)C(C(C)C)C(=O)OC5C)ccc(C)c4oc-3c(C)c(=O)c2N)C(C)OC(=O)C(C(C)C)N(C)C(=O)CN(C)C(=O)C2CCCN2C1=O (stereo not given),-13.9% (active)
10,CN(C)CCC1(c2ccccc2)CCN(C)C1=O (stereo not given),109%
11,COc1ccc(/C=C/C(=O)c2cc3c(N)c(C(=O)Nc4ccccc4)sc3nc2C)cc1,2.92% (active)
12,CC(=O)ON=C1C=CC(=C(C#N)c2ccccc2)C=C1,-10.5% (active)
13,CCc1nnc(CNc2ccc(Cl)cc2)o1,92%
14,CCN1C(=O)N(c2ccccc2)C2Nn3c(s/c(=C4\C(=O)N(C(C)C)c5ccccc54)c3=O)=NC21 (stereo not given),97.8%
15,COc1cc(/C=C/C(=O)c2c(C)nc3ccccc3c2C)ccc1OCCCOc1cc2c(cc1OC)C(=O)N1CCC[C@H]1C=N2,-33% (active)
16,COc1ccc2c(c1)O/C(=C\c1cccc(OCC(=O)Nc3nc(C)c(C)s3)c1)C2=O,-77.3% (active)
17,CN(C)CCCNc1c2ccccc2nc2ccccc12,72.8%
18,Nc1nc2c(c3ncccc13)C(c1cccc(Cl)c1)Cc1ncccc1-2 (stereo not given),-6.22% (active)
19,CCOC(=O)c1nc2c3ccccc3cnn2c1C(=O)c1ccc(OC)cc1,102%
20,Cn1cc(-c2noc(C(=O)c3cn(C)c4ncccc34)n2)c2ccccc21,98.6%

row,SMILES,growth
1,CC(=O)/C(Br)=C/c1ccc(Br)o1,-18.8% (active)
2,Cc1ccc(OCCOCCOCCOc2ccc(C)n(O)c2=S)c(=S)n1O,37.6%
3,O=C(Nc1ccc(Cl)cc1)Nc1nc2ccc(OC(F)(F)F)cc2o1,83.3%
4,N#CC1C(C#N)C(C(=O)c2ccc(Br)cc2)N2c3ccccc3C=CC12 (stereo not given),94.3%
5,CCCCNC(=O)c1ccccc1C,84.4%
6,Nc1ccc(-c2cc3c(NCc4ccccc4)ncnc3s2)cc1,85.5%
7,CCC(CO)Nc1nc2ccc(Cl)cc2c2ccccc12 (stereo not given),25%
8,CCC/C(=N\NC(N)=O)C(OC)OC,86.5%
9,Nc1ccc(Br)cc1C(F)(F)F,90.2%
10,CCC(C)(C)c1ccc(OCCCCCCN2CCN(c3ccc(C)c(Cl)c3)CC2)cc1,84.5%
11,O=C1/C(=C/c2ccc3c(c2)OCO3)SC(=S)N1CCc1ccc(O)cc1,90.9%
12,CC1(C)CN(c2cnc(C(=O)Nc3cc(F)cc4cccnc34)cn2)CCN1,11.7%
13,CN(C)C(=S)SCN1C(=O)c2ccc([N+](=O)[O-])cc2S1(=O)=O,75.3%
14,N#CSCc1ccc(Cl)c(CSC#N)c1,0.395% (active)
15,CC1=C(C)C(=O)OC([C@](C)(O)[C@]2(O)CC[C@@]3(O)[C@@H]4C[C@H]5O[C@]56CC=CC(=O)[C@]6(C)[C@H]4CC[C@]23COC(=O)c2ccc(C)o2)C1 (stereo not given in full),-22.6% (active)
16,Nc1nc(N)c2nc(-c3cccc(O)c3)c(-c3cccc(O)c3)nc2n1,120%
17,NS(=O)(=O)c1ccc(N2N=C(c3ccccc3)CCC2=O)cc1,64.2%
18,NC(=O)c1cc(I)ccc1NC(=O)/C=C/c1ccccc1,0.952% (active)
19,CCCCC[C@H]1CC=C2C(=O)C=C[C@@H]2CC=CCCCC(=O)O[C@@H](CCCCC)CC=C2C(=O)C=C[C@@H]2CC=CCCCC(=O)O[C@@H](CCCCC)CC=C2C(=O)C=C[C@@H]2CC=CCCCC(=O)O1,-32.4% [8.75 µM] (active)
20,CC1(C)Cc2c(Br)c(Br)c(Br)c(OCC(O)CN3CCN(c4ccccn4)CC3)c2O1 (stereo not given),61.1%
